The results in this text go back to PubChem BioAssay (EPA / NIEHS).

SMILES strings stand for the structures. Records with an inconclusive call do not appear. Active and inactive are the calls of the source. How the source made its calls: active means hit-call score of the fitted dose curve at least 0.9, where 1 is the maximum; inconclusive means response in the unintended direction; inactive means score below 0.9.

Chain of Glyceraldehyde-3-phosphate dehydrogenase (Homo sapiens) (P04406 whole entry, looked up): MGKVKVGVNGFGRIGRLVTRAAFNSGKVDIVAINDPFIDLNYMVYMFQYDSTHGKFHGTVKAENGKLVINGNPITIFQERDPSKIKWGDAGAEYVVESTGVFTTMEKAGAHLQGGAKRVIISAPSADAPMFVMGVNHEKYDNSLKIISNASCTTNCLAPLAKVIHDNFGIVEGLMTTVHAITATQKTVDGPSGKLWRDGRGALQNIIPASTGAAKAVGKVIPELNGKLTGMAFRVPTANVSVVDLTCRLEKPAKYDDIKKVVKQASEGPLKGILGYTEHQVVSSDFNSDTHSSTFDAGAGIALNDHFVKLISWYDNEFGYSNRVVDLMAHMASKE

Read-out in this assay: Glyceraldehyde-3-phosphate dehydrogenase (Homo sapiens) (UniProt P04406)
Kind of assay: CLD_GAPDH_24hr: CellzDirect (CLD) Gene Expression Assay for Baseline Control (Glyceraldehyde 3-phosphate dehydrogenase) at 24 hours (AID 2283692). On the procedure:
CLD_24hr is a cell-based, multiplexed-readout assay that uses hepatocyte, a human liver primary cell, with measurements taken at 24 hours after chemical dosing in a 96-well plate.CLD_GAPDH_24hr is one of 16 assay component(s) measured or calculated from the CLD_24hr assay. It is designed to make measurements of mRNA induction, a form of inducible reporter, as detected with chemiluminescence signals by Quantitative Nuclease Protection Assay (qNPA) technology.Data from the assay component CLD_GAPDH_24hr was analyzed at the endpoint, CLD_GAPDH_24hr, in the positive analysis fitting direction relative to DMSO as the negative control and baseline of activity. Using a type of inducible reporter, gain-of-signal activity can be used to understand changes in the reporter gene as they relate to the gene GAPDH. Furthermore, this assay endpoint can be referred to as a secondary readout, because this assay has produced multiple assay endpoints where this one serves a background control function. To generalize the intended target to other relatable targets, this assay endpoint is annotated to the background measurement intended target family, where subfamily is baseline control.
Human hepatocyte cultures were treated daily for two consecutive days with fresh dosing solutions containing appropriate concentrations of the 320 ToxCast chemicals (chemical identities were blinded to CellzDirect and other ToxCast collaborators), vehicle control (0.2% DMSO), and positive control inducers as summarized in Table 1. Due to the large number of treatment groups and chemicals examined, the ToxCast chemicals were divided into two groups (spanning two independent cultures of hepatocytes from separate donor preparations (Hu778: ToxCast plates 1 and 2; Hu776: ToxCast plates 3 and 4). Each preparation of human hepatocyte cultures was treated with respective vehicle control, medium only control, set of six positive controls/reference chemicals for the five hepatic receptor pathways, and a subset of eight of the ToxCast chemicals (indoxacarb, pyrithiobac-sodium, norflurazon, cyhalofop-butyl, methomyl, thiram, acetochlor, and propiconazole). These replicate data, coupled with internal replicates designed within the blinded ToxCast chemical library, provided additional data to evaluate interindividual differences between hepatocyte preparations and their potential impact on chemical profiles.Cell morphology and integrity were evaluated using phase-contrast microscopy as an indicator of hepatocyte cell health (Tyson & Green, 1987). Cultures for each treatment group (i.e., media, vehicle [0.2% DMSO], positive control inducers [multiple concentrations], and the ToxCast chemicals [multiple concentrations]) were observed and cell morphology was assessed relative to vehicle control cultures at each harvest time point (0, 6, 24, or 48 h). […] Images were evaluated at the conclusion of the study to assess changes in cell integrity and account for the effects of chemical exposure on uncharacteristic changes in concentration-dependent gene expression profiles. The results from these determinations of apparent cytotoxicity were annotated (yes/no) alongside the corresponding qNPA data for reference.At the conclusion of each treatment period, hepatocyte cultures (96-well) were washed with 1 volume of HBSS, lysed by addition of 25 ul ArrayPlate lysis buffer (HTG, Tucson, AZ), and 70 ul/well of Denaturation Oil, denatured by incubation at 95C for 10 min, and frozen at approximately -70C until analysis by nuclease protection assay (qNPA) (Roberts et al., 2007). For qNPA analysis, cell lysates were thawed at 50C for approximately 30 min, qNPA probes were added, and samples were incubated at 95C for 10 min to begin the detection process by denaturing the target RNA, dissociating the duplexes and secondary structure hybridization. At the conclusion of the hybridization period, S1 nuclease reagent was added to each sample to digest all nonprotected nucleotides at 50C for 60-90 min. […]
In the case of `COC(=O)c1ccccc1CS(=O)(=O)NC(=O)Nc1nc(OC)cc(OC)n1`, the result was inactive.
The entry for `O=S(=O)(O)C(F)(F)C(F)(F)C(F)(F)C(F)(F)C(F)(F)C(F)(F)C(F)(F)C(F)(F)F` is “inactive”.
The entry for `CN1CSC(=S)N(C)C1` is “inactive”.
Next, `CCOc1nc(NC)nc(NC(=O)NS(=O)(=O)c2ccccc2C(=O)OC)n1`: “inactive”; `COP(=O)(OC)OC=C(Cl)Cl`: “inactive”; `Oc1ccc(Cl)cc1Cc1ccccc1`: “inactive”.
As for `CNC(=O)Oc1ccccc1OC(C)C`, the outcome was inactive.
With `CC(C)N(C(=O)COc1nnc(C(F)(F)F)s1)c1ccc(F)cc1`, the compound was called inactive.
Next, `O=C(O)COc1ccc(Cl)cc1Cl`: “inactive”.
The entry for `Cc1cc(C)nc(NC(=O)NS(=O)(=O)c2ccccc2C(=O)OC2COC2)n1` is “inactive”.
Next, `C#CCN1C(=O)COc2cc(F)c(N3C(=O)C4=C(CCCC4)C3=O)cc21`: “inactive”; `O=C(O)C(F)(F)C(F)(F)C(F)(F)C(F)(F)C(F)(F)C(F)(F)C(F)(F)F`: “inactive”; `[2H]C1([2H])[n+]2ccccc2-c2cccc[n+]2C1([2H])[2H]`: “inactive”.
`Oc1cc(Cl)ccc1Oc1ccc(Cl)cc1Cl`: the compound was called inactive.
As for `Cc1[nH]c(=O)n(C(C)(C)C)c(=O)c1Cl`, the compound was called inactive.
Next, `CNC(=O)CSP(=S)(OC)OC`: “inactive”.
For the compound `CCOCN(C(=O)CCl)c1c(C)cccc1CC`, the result was inactive.
In the case of `COc1cc(OC)nc(NC(=O)NS(=O)(=O)c2cc(NC=O)ccc2C(=O)N(C)C)n1`, the outcome was inactive.
Next, `CNC(=O)Oc1cccc(N=CN(C)C)c1`: “inactive”; `O=C1c2ccccc2C(=O)N1SC(Cl)(Cl)Cl`: “inactive”; `COC(=O)c1ccccc1S(=O)(=O)NC(=O)Nc1nc(C)nc(OC)n1`: “inactive”.
The entry for `N#Cc1c(Cl)c(Cl)c(Cl)c(C#N)c1Cl` is “inactive”; for `OCCOc1ccccc1` it is “inactive”.
The entry for `N#CN` is “inactive”; for `CCC(C)(NC(=O)c1cc(Cl)c(C)c(Cl)c1)C(=O)CCl` (configuration not stated) it is “inactive”; for `O=C(Nc1ccccc1)Nc1cnns1` it is “inactive”.
With `O=[N+]([O-])/N=C1\NCCN1Cc1ccc(Cl)nc1`, the compound was classed as inactive.
